Bioassay records deposited in PubChem by National Center for Advancing Translational Sciences (NCATS).
ALDH1A1 inh: blocks purified human ALDH1A1 activity; P00352; Purified ALDH1A1, NADH fluorescence, propionaldehyde substrate; Potency, µM (highest dose often 75.3 µM), for inactives: at the highest dose activity, negative = inhibition, hits mostly inhibitors; actives 7.3% (n = 220,000); AID 1030; active = well fitted inhibition curve with a large enough effect, not every such curve was filed as active; inconclusive = small, poorly fitted or top-dose-only effect, or another doubt; inactive = no such curve, though single readings can be large or run the other way;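 note: potency is the fitted concentration of half-maximal effect; plate controls were no enzyme wells and a reference inhibitor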
Target sequence (P00352 whole entry, looked up): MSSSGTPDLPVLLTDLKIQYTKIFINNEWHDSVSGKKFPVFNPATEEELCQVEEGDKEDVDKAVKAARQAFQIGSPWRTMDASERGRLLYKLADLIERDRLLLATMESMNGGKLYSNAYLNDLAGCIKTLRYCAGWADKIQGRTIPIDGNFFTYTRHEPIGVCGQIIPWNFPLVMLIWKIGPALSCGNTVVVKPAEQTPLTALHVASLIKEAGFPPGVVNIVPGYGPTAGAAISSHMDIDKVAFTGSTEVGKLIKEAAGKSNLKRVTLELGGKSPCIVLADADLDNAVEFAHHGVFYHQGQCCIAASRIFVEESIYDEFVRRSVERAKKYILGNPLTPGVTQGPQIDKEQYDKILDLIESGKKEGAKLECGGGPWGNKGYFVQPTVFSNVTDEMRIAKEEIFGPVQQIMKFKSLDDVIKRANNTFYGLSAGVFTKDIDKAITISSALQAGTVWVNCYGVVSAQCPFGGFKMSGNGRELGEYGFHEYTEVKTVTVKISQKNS
PNC assembly inh: inhibitors of perinucleolar compartment assembly; activity change (PNC), negative = inhibition, % at 10 µM; actives 3.1% (n = 140,000); PC3M PTB-GFP, PNC prevalence imaging, 16 h; stronger effect = lower value; AID 2417;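 active = readout at or below -70, meaning at least 70% loss of cells showing the perinucleolar compartment, a nuclear body marking cancer cells; inconclusive = readout between -30 and a set limit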;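 note: plate controls were DMSO wells for no effect and camptothecin positive control wells for full effect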
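Read-out is percentage of cells bearing a perinucleolar compartment, from automated 20x imaging of fixed, Hoechst-stained PC3M PTB-GFP cells. Cells were seeded 4 h, then exposed 16 h to compound (23 nl of library stock) in duplicate plates.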
IMPase cell inh: IMPase inhibition in cells | P97697 | CHO-M1 cells, IP1 accumulation, HTRF TR-FRET ratio | inhibition (IP1 accumulation), % at 46.1 µM | 120,000 tested, under 10 active | AID 901; active = well fitted curve in the direction sought with a large enough effect in the signal ratio, not every such curve was filed as active; inconclusive = small, poorly fitted or top-dose-only effect, or a change in a side signal; inactive = no such curve, though single readings can be large or run the other way; the % refers to the signal ratio;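 note: cells stimulated with carbachol in lithium chloride buffer; plate controls were DMSO basal wells for no effect and reference inhibitor wells for full effect; higher means more IMPase inhibition seen as more IP1 and lower FRET ratio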
Target sequence (P97697 whole entry, looked up): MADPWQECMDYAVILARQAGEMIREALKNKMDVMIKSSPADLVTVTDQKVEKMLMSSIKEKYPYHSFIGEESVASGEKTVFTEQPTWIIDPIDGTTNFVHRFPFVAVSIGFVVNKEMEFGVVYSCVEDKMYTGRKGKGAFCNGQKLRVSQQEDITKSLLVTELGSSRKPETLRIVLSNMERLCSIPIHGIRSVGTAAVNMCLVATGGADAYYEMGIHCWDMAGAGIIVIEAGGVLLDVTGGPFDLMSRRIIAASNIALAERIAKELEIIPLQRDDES
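CHO-M1 cells (CHO stably expressing M1 receptor), compound up to 46 uM final, stimulated with carbachol (50 uM as added) in buffer with 50mM LiCl, pH 7.4, 30 min at 37C. Cytosolic IP1 read by TR-FRET; AC50 from Hill fits.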
12-hLO inh: 12-hLO (ALOX12) enzyme inhibition. P18054. purified 12-hLO, xylenol orange hydroperoxide absorbance. Potency, µM (series often up to 57.1 µM), without a hit: at the highest dose activity change, negative = inhibition, usual class: inhibitors. actives 0.12% (n = 150,000); note: potency is the fitted concentration of half-maximal effect; nearly all actives have a fitted effect of over 55% in size
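Lipoxygenase turnover measured by absorbance at 573 and 405 nm after Fe-XO development. Human 12hLO 150 nM, arachidonate 40 uM, pH 7.0 Hepes buffer with detergent; 15 min compound preincubation, 30 min reaction.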
HPGD inh: HPGD (human) dehydrogenase inhibition | P15428 | purified HPGD, NADH fluorescence kinetic, PGE2 substrate | Potency, µM, without a hit: top-dose activity change, negative = inhibition, most hits filed as inhibitors | actives 4.3% (n = 150,000); active = well fitted inhibition curve with a large enough effect, not every such curve was filed as active; inconclusive = small, poorly fitted or top-dose-only effect, or another doubt; inactive = no such curve, though single readings can be large or run the other way; note: potency is the fitted concentration of half-maximal effect
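20 nM HPGD preincubated 15 min at room temperature with compound in 50 mM Tris-HCl pH 8, 0.01% Tween 20. Started with 1 mM NAD+ and 30 uM prostaglandin E2; NADH fluorescence (360/450 nm) read 5 times over 30-s intervals, last minus first.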
IMPase Li inh: membrane-permeable IMPase blocker, potentiated with lithium; CHO-M1 cells, IP1 TR-FRET (IP-One), carbachol + lithium; Potency, µM (doses to about 59.4 µM), for the others: at the highest dose activity, negative = IMPase inhibition, hits mostly inhibitors; actives 0.35% (n = 210,000);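 note: IP1 builds up when IMPase is blocked and the TR-FRET signal falls; potency is the fitted concentration of half-maximal effect; plate controls were basal vehicle for no effect and high inhibitor control for full effect; nearly all actives have a fitted effect of over 50% in size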
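Readout is a homogeneous TR-FRET IP1 immunoassay (Ex 320, Em 665 and 620), where raised cytosolic IP1 lowers signal. Cells were CHO-M1 treated 30 min at 37C with test compounds plus a little lithium; AC50 values came from Hill-equation fitting.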
* hit, by the source's call; ? = inconclusive; · = no result given; [ ] = dose if it differs, or a comment. Shown are actives, neighbours in structure and some others; about 11% of the full set was active somewhere. Unless noted, calls come from the whole dose curve; as a rule, active = well fitted curve in the direction sought with a large enough effect; inconclusive = small, poorly fitted or top-dose-only effect, or another doubt; inactive = no such curve, though single readings can be large; an effect the other way counts as inactive or inconclusive. Unless noted, % is set by controls: 0 for no effect and ±100 for the full control effect.

SMILES	ALDH1A1 inh	PNC assembly inh	IMPase cell inh	12-hLO inh	HPGD inh	IMPase Li inh
COc1ccccc1NC(CC(=O)c1ccccc1)C(=O)OCC(=O)c1ccc(C)cc1 (stereo unspecified)	10µM*	25	4	0%	-13%	5%
Cc1ccc(NC(=O)Nc2cc(Cl)ccc2C2COC(=O)C2=N)cc1 (stereo unspecified)	7.5µM*	·	·	·	·	-5%
CC(C#N)Sc1nc2ccccc2c(=O)n1-c1ccccc1 (stereo unspecified)	4.5µM*	19	-1	0%	-5%	8%[38.3 µM]
Cc1ccc(/C=C/C(=O)NCc2cccs2)c(C)c1	-5%	·	·	·	·	7%
CC1CCC(NC(=O)Cn2c(=O)[nH]c3ccsc3c2=O)CC1 (stereo unspecified)	4%	-27	-12	-3%	-1%	-4%[38.3 µM]
S=C(Nc1ccc(Nc2ccccc2)cc1)Nc1ccccn1	16µM*	·	·	·	·	14%
Cc1cc(C(=O)COc2ccccc2[N+](=O)[O-])c(C)n1C1CC1	32µM*	·	·	·	·	25%
CCc1ccc(NC(=O)CSc2nnc(Cc3cccn3C)n2-c2ccc(OC)cc2)cc1	?	6	2	-3%	-9%	27%[38.3 µM]
Cc1ccc(C(=O)n2c(=S)nc3ccccn32)cc1	22µM*	-21	-7	-1%	32µM*	-12%[38.3 µM]
Cc1cccc(NC(=O)CN2CCSc3ccccc32)c1	?	·	·	·	·	15%
CCCNC(=O)N1N=C(c2ccc(N)cc2)c2cc3c(cc2[C@H]1C)OCO3	?	·	1	-2%	-28%	17%
O.O.O.O.O.O.O.O=S(=O)([O-])[O-].[Co+2]	?	·	·	-6%	-2%	-17%
COc1ccc(N2COC3c4cccc5cccc(c45)C32)cc1 (stereo unspecified)	19µM*	11	7	-10%	-20%	14%
COc1ccc(C)cc1-n1nnnc1SCC(=O)NNC(=O)c1ccc([N+](=O)[O-])cc1	3.2µM*	-22	-1	-4%	-19%	5%
Cc1noc(C)c1C(=O)N1CCC2(CC1)CN(c1ncccn1)C2	?	·	·	2%	?	2%
Cc1ccc(OCCn2c(-c3ccc(Br)cc3)nc3ccccc3c2=O)cc1C	·	·	5	·	·	·
O=C(NCc1ccccc1)C1=C[C@H](C2CC2)C[C@H](OCCCCO)O1	?	·	·	·	·	1%
Cc1cccc(-n2c(=O)c3c(n4cnnc24)-c2ccccc2CC32CCCCC2)c1	2%	45	5	2%	-2%	6%[38.3 µM]
c1ccc(Nc2ncncc2-c2ccc3c(c2)OCO3)cc1	0%	·	·	·	·	-4%
CN(C)c1nc(-c2ccccc2)ncc1S(=O)(=O)c1ccccc1	?	·	·	·	·	21%
CC(Oc1ccc(Cl)cc1Cl)C(=O)N/N=C1\CCCc2ccccc21 (stereo unspecified)	-7%	-13	-5	6%	-25%	4%[38.3 µM]
O=C(CN(Cc1ccccc1)S(=O)(=O)c1ccccc1)N/N=C/c1ccc2c(c1)OCO2	?	7	5	-5%	11µM*	7%[38.3 µM]
Cc1cc(C)c(OCCOCCn2c(-c3ccc(Cl)cc3)nc3ccccc3c2=O)c(C)c1	·	·	-27	·	·	·
Cc1csc(=NC(=O)c2ccccc2)n1Cc1ccco1	3%	31	-3	-2%	-16%	8%[38.3 µM]
Cc1nn(-c2ccccc2)c(N2CCCC2)c1/C=N/NC(=O)C1CC1	2%	·	·	·	·	8%
SMILES	ALDH1A1 inh	PNC assembly inh	IMPase cell inh	12-hLO inh	HPGD inh	IMPase Li inh
COCCOC(=O)C1=C(C)NC(=S)NC1/C=C/c1ccccc1 (stereo unspecified)	0.79µM*	18	·	-11%	-15%	10%
O=C1c2ccccc2C(=O)N1CCCCN(C(=O)c1cc([N+](=O)[O-])ccc1Cl)c1ccc(Cl)cc1	5µM*	?	6	-1%	-15%	21%
CN(C)/C=C/C(=O)/C=C/c1cn(-c2ncc(C(F)(F)F)cc2Cl)c2ccccc12	-5%	?	-12[1.84 µM]	-7%	14µM*	34%[38.3 µM]
COc1ccccc1NC(=O)CNC(=O)c1ccccc1C	-11%	-108*	4	11%	20µM*	-1%[38.3 µM]
Cn1ccnc1SCC(=O)Nc1ccc2nc(SCC(=O)NC3CC3)sc2c1	3.5µM*	?	5	3%	14µM*	23%[38.3 µM]
Cc1ccccc1-c1nnc(NC(=O)CSc2nc3ccccc3s2)s1	7%	11	·	3%	-14%	3%
O=C(CSc1nc2ccccc2c(=O)n1Cc1ccco1)N1CCCCCC1	?	35	16	-8%	-20%	21%[38.3 µM]
Cc1c(C(=O)O)c(O)cc2c1C(=O)c1c(O)c([C@H]3O[C@H](CO)[C@@H](O)[C@H](O)[C@H]3O)c(O)c(O)c1C2=O	11µM*	·	?	-3%[0.00818 µM]	18µM*	57%
Cc1cc(C)c2nc3s/c(=C/c4ccc5c(c4)n(C)c(=O)n5C)c(=O)n3c2c1	18µM*	4	-3	7%	16µM*	-4%[38.3 µM]
CCN(CC(=O)Nc1ccc2c(c1)CCC2)Cc1nc2ccccc2c(=O)[nH]1	14µM*	-3	0	-2%	-24%	13%
COc1ccc(CCC(=O)NCCc2cn3c(C)csc3n2)cc1	18µM*	8	-8	-2%	-6%	2%[38.3 µM]
CCOC(=O)CSc1nc2ccccc2n2cnnc12	18µM*	?	-5	-2%	?	?
O=C(c1ccc([N+](=O)[O-])cc1[N+](=O)[O-])N1CCCC1	-2%	·	·	·	·	5%
Cc1cccc2cc(C#N)c(SCC#N)nc12	2%	·	·	·	·	14µM*
CC(C)Oc1cccc(C(=O)Nc2ccccc2N2CCOCC2)c1	?	5	0	-4%	-13%	35%[38.3 µM]
CC1(C)CC(=O)C(C(C2=C(O)CC(C)(C)CC2=O)c2cccs2)C(=O)C1 (stereo unspecified)	-3%	5	1	-26%	·	·
CC1CCN(C(=O)CSc2nc3ccccc3s2)CC1	?	12	12	-12%	14µM*	-6%[38.3 µM]
CC(C)(C)C(=O)NC(=S)N1CCc2ccccc21	11µM*	·	·	·	·	9%
S=C(NCCC(c1ccccc1)c1ccccc1)Nc1cccc(Cl)c1	?	42	13	16µM*	-14%	14%[38.3 µM]
CCc1cc(-c2n[nH]c(=S)n2-c2ccccc2C)cs1	8.9µM*	36	3	-20%	?	-8%[38.3 µM]
COc1ccc(-c2nnc(SC)n2C)cc1	11%	26	7[9.22 µM]	-3%	-12%	-12%[38.3 µM]
CCOC(=O)Cc1csc(NC(=O)CSc2nc3sc(C(=O)O)c(C)c3c(=O)[nH]2)n1	-7%	26	-3	2%	?	21%[38.3 µM]
O=C(CSc1nnc(-c2ccccc2Cl)n1Cc1ccco1)Nc1ccc2c(c1)OCCO2	10µM*	-96*	4	9%	-13%	30%[38.3 µM]
CCCS(=O)(=O)c1c(S(=O)(=O)CCC)c2c(C)cccn2c1C(=O)OC	?	-8	6	7%	?	5%[38.3 µM]
